SENP8 block-1: human SENP8 protease inhibitors, primary screen, biochemical, fluorescence, Nedd8 protein substrate, uHTS; recombinant SENP8; inhibition, % at 20 µM; hit rate 0.64% among 360,000; in the data active = inhibition mostly above about 40%, no sharp cut-off; inactive = mostly below about 27%
Target sequence (Q96LD8 whole entry, looked up): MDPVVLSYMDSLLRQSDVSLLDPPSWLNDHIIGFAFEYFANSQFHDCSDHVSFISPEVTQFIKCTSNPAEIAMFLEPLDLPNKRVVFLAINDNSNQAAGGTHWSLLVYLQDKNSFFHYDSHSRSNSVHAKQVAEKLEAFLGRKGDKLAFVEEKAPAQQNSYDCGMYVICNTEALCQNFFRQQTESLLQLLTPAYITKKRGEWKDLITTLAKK
SENP6 inh: SENP6 protease inhibitors, primary screen, biochemical, luminescence, uHTS | hit rate 1.8% among 330,000 | Recombinant SENP6 catalytic domain, aminoluciferin luminescence | AID 2599, 2010 | Sentrin-specific protease 6 (Homo sapiens), Q9GZR1 | inhibition, % at 10 µM;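 active = inhibition above about 50% at the single tested dose, limit read from the data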
SENP8 block-2: SENP8 protease inhibitors, primary screen, biochemical, luminescence. purified SENP8, Z-RLRGG-aminoluciferin cleavage. hit rate 1.2% among 330,000. Sentrin-specific protease 8 (Homo sapiens), Q96LD8. AID 2540, 2010. inhibition, % at 10 µM; in the data active = inhibition above about 50%
C8 TRAIL sens: viability loss with TRAIL in NB7+C8 cells, primary screen, TRAIL sensitizer project, cell-based, ATPlite luminescence; inhibition (viability loss, TRAIL sensitization), % at 10 µM; hit rate 1% among 360,000;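 active = compounds causing at least 50% loss of cell viability in the single-dose screen, relative to plate controls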
SENP7 inh: SENP7 protease inhibitors, primary screen, biochemical, luminescence, uHTS | recombinant SENP7, Z-RLRGG-aminoluciferin luminescence, 40 min | Sentrin-specific protease 7 (Homo sapiens), Q9BQF6 | inhibition, % at 5 µM | hit rate 1.5% among 330,000 | AID 434973, 2010;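 active = inhibition above about 50% at the single test dose, limit read from the data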
Target sequence (Q9BQF6 706-1050 limits assumed): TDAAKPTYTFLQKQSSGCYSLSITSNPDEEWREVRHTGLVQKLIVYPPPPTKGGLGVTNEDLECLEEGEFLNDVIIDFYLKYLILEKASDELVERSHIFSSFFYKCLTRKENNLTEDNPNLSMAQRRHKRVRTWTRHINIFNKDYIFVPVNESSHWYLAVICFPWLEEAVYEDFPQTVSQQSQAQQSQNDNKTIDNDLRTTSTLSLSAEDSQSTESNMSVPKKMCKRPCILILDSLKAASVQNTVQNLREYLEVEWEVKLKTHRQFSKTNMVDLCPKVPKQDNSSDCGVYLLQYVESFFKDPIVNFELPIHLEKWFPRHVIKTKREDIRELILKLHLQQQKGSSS
PPC-1+TRAIL kill: compounds killing PPC-1 cancer cells with TRAIL present, primary screen, TRAIL potentiator project, ATPLite luminescence, uHTS; PPC-1 cells + TRAIL, ATPLite viability luminescence; cell killing (% activity), % at 4 µM or 5 µM; hit rate 0.41% among 220,000; AID 1443, 2008;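 active = cell killing above 50% in the first pass at 4 µM, then a duplicate retest at 5 µM averaging 50% or more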
SENP8 conf: SENP8 protease inhibitors, retest, confirmation, biochemical, luminescence, single concentration; inhibition, % at 12.5 µM; Recombinant SENP8, Z-RLRGG-aminoluciferin luminescence, 60 min; hit rate 40% among 6,200; shares compounds with SENP7 inh;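 active = mean inhibition across replicates above about 50%, limit read from the data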
SENP6 conf: SENP6 protease inhibitors, confirmation, biochemical, luminescence, single concentration; shares compounds with SENP7 inh; recombinant SENP6, Z-RLRGG-aminoluciferin luminescence; inhibition, % at 12.5 µM; hit rate 58% among 6,200
SENP7 confirm: SENP7 protease inhibitors, retest, confirmation, biochemical, luminescence, single concentration; shares compounds with SENP7 inh; recombinant SENP7, Z-RLRGG-aminoluciferin luminescence, 40 min; inhibition, % at 12.5 µM; hit rate 69% among 6,200; AID 488917, 2010
Casp3 select: caspase-3 protease inhibitors, confirmation, selectivity assay for SENP inhibitor project, biochemical, single concentration; purified caspase-3, Z-DEVD-aminoluciferin luminescence, 60 min; shares compounds with SENP7 inh; AID 488918, 2010; inhibition, % at 12.5 µM; hit rate 60% among 6,200;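 active = mean inhibition above about 50%, limit read from the data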
SENP luc ctr: luminescence interference (SENP counter-screen). Pre-incubated SENP8/Z-RLRGG-aminoluciferin, luciferase luminescence interference. shares compounds with SENP7 inh. inhibition, % at 12.5 µM. hit rate 39% among 6,200;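 active = mean inhibition above about 50% when retested at one dose, limit read from the data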
Numbers stand for hits; n = inactive; x = not tested or not shown. Compounds with a hit are over-represented: about 3% of the library has one in this group of screens.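 The calls were made as follows, unless noted: active = mean inhibition above about 50% in the one-dose retest (limit read from the data); inactive = the rest.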

SMILES	SENP8 block-1	SENP6 inh	SENP8 block-2	C8 TRAIL sens	SENP7 inh	PPC-1+TRAIL kill	SENP8 conf	SENP6 conf	SENP7 confirm	Casp3 select	SENP luc ctr
COc1ccc(/C=C2\CCCC3C2=NN(C(=O)CSc2ncn[nH]2)C3c2ccc(OC)cc2)cc1 (stereo not given)	n	n	n	n	n	n	x	x	x	x	x
COc1cc(/C=C(\NC(C)=O)C(=O)N2CCCCC2)ccc1OC(C)=O	n	n	n	n	n	x	x	x	x	x	x
O=C(O)c1cc(O)c2c(c1)C(=O)c1cc(O)cc(O)c1C2=O	n	52	n	n	n	n	67	60	84	n	72
COc1ccc(OCCC(=O)OCC(=O)NCc2ccccc2OC)cc1	n	n	n	n	n	x	x	x	x	x	x
COc1ccc(OC)c(S(=O)(=O)NCC(c2ccc3c(c2)OCO3)N2CCOCC2)c1 (stereo not given)	n	n	n	n	n	x	x	x	x	x	x
Nc1ccc2nc(-c3cc(Cl)c(N)c(Cl)c3)[nH]c2c1	n	86.9	63.7	n	77.0	n	n	73.3	94.5	81.8	76.4
CCNC(=S)Nc1cc(-c2ccc(Cl)cc2)[nH]n1	n	n	n	n	n	n	x	x	x	x	x
Cc1cc(C(=O)Nc2ccc(N3CCCCC3)cc2)no1	n	n	n	n	54	n	n	56	77	81	n
C/C(=N\NC(=O)c1ccoc1C)c1ccccc1	n	72.7	51.0	n	69.4	n	n	59.5	87.3	84.4	n
COc1cc2sc3cc(NCc4ccc(C)o4)ccc3c(=O)c2cc1OC	n	n	81.0	n	87.3	x	n	56.4	88.3	79.6	62.4
Cc1ccc(C2=NN(S(C)(=O)=O)C(c3cccs3)C2)cc1 (stereo not given)	n	74	54	n	52	n	68	64	87	75	67
Fc1ccc2nc3[nH]c4ccccc4c3nc2c1	n	74	n	n	74	n	n	53	53	61	n
CSC1=NSC2=NC(=O)/C(=C/c3coc4ccccc4c3=O)C(=N)N12	n	x	x	n	x	n	x	x	x	x	x
O=C(/C=C/Nc1ccc(F)c(Cl)c1)c1ccco1	n	70	n	n	n	n	67	66	88	56	n
COc1cccc(C(C[N+](=O)[O-])c2c(C)[nH]n(-c3ccccc3)c2=O)c1 (stereo not given)	72.9	82.9	64.6	n	85.4	x	n	n	n	n	n
O=C(CCN1C(=O)/C(=C/c2ccc(Cl)cc2)SC1=S)Nc1cccc(C(=O)O)c1	n	n	n	n	n	x	x	x	x	x	x
O=C(CCN1C(=O)/C(=C/c2ccccc2Cl)SC1=S)NN1CCOCC1	n	n	n	n	52	x	n	n	n	n	n
CCOC(=O)c1c(C)nc2c(C)cccn12	n	n	n	n	n	n	x	x	x	x	x
CSc1nsc(N/N=C/c2ccc3c(c2)OCO3)c1C#N	n	n	n	n	53	n	n	n	n	n	n
CC1=NN(C(N)=S)C(=O)C1N=Nc1cccc(Cl)c1 (stereo not given)	n	92	85	n	66	x	n	90	100	90	88
COCC1CCN(C(=O)C2CCC(=O)N(C3CCCCCC3)C2)CC1 (stereo not given)	n	n	n	n	n	x	x	x	x	x	x
Cc1ccc(-n2ncc3c(=O)n(-c4cccc(C)c4)c(=O)[nH]c32)cc1	n	x	x	n	x	x	x	x	x	x	x
CCn1cc(CN2CCC(n3nccc3NC(=O)c3ccc(OC)cc3)CC2)cn1	n	n	n	n	n	x	x	x	x	x	x
O=C(O)c1ccc(COc2ccccc2[N+](=O)[O-])o1	n	57	n	n	n	n	n	n	71	n	50
COc1ccc(C(N)c2csc(Nc3nncc4ccccc34)n2)cc1 (stereo not given)	n	x	x	n	x	x	x	x	x	x	x
SMILES	SENP8 block-1	SENP6 inh	SENP8 block-2	C8 TRAIL sens	SENP7 inh	PPC-1+TRAIL kill	SENP8 conf	SENP6 conf	SENP7 confirm	Casp3 select	SENP luc ctr
Cc1ccc(C(C[N+](=O)[O-])c2c(C)[nH]n(-c3ccccc3)c2=O)cc1 (stereo not given)	61	54	n	n	n	n	n	n	n	n	n
Cc1ccc(-c2ccc(C(=O)O)c(C)n2)cc1	n	n	n	n	n	n	x	x	x	x	x
COc1ccc(OCC(=O)Nc2cccc(-c3nc4ccccc4[nH]3)c2)cc1	n	74	61	n	76	n	77	76	92	58	79
COc1ccc(-c2cc(C(=O)NCc3cccc(C(F)(F)F)c3)[nH]n2)c(C)c1	n	x	x	n	x	x	x	x	x	x	x
C/C(=N/OC(=O)c1ccc(C)cc1)c1cccs1	n	97	98	n	100	n	98	99	102	97	97
CCCCCc1cc(=O)oc2c(C(CCN3CCCC(C)C3)c3cc(OC)c(OC)c(OC)c3)c(OC)cc(OC)c12 (stereo not given)	n	n	n	n	n	n	x	x	x	x	x
Cc1nn2cc(-c3ccc(Cl)cc3)nc2s1	n	81	54	n	87	n	n	n	n	n	n
O=C(C#Cc1ccccc1)Nc1cccc(F)c1	n	81.4	71.5	n	84.3	x	84.8	83.3	93.0	66.8	74.8
O=C1CN(C(=O)COC(=O)c2ccc([N+](=O)[O-])s2)c2ccccc2N1	n	53	65	n	n	x	n	85	n	n	n
Oc1ccccc1/C=N/Nc1cccc2cccnc12	n	92	87	n	88	n	92	96	101	80	n
